“And” between values parts separate entries of the source, which are not always exact repeats. Equal entries are not always repeated. Where a structure was tested more than once in an assay, its records may differ in their call. The source made the active and inactive calls. The calls were made as follows: active = hit-call score of the fitted dose curve at least 0.9, where 1 is the maximum; inactive = score below 0.9.

This is an account of results in PubChem BioAssay (EPA / NIEHS).

This test can be described thus: BSK_3C_Proliferation: Cell Proliferation Assessment in the BioMAP Diversity Plus: 3C Assay (AID 2283006).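 As to AC50: potency may reflect either rise or fall in cell number versus DMSO.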 The settings on record: primary human endothelial cells (HUVEC). As to the method:
BSK_3C is a cell-based, multiplexed-readout assay that uses umbilical vein endothelium, a human vascular primary cell, with measurements taken at 24 hours after chemical dosing in a 96-well plate.BSK_3C_Proliferation is an assay component measured in the BSK_3C assay. It measures 0.1% sulforhodamine related to cell proliferation using Sulforhodamine staining technology.Data from the assay component BSK_3C_Proliferation was analyzed into 1 assay endpoint. This assay endpoint, BSK_3C_Proliferation, was analyzed with bidirectional fitting relative to DMSO as the negative control and baseline of activity. Using a type of viability reporter, measures of total protein for gain or loss-of-signal activity can be used to understand the viability at the cellular-level. Furthermore, this assay endpoint can be referred to as a secondary readout, because this assay has produced multiple assay endpoints where this one serves a viability function. To generalize the intended target to other relatable targets, this assay endpoint is annotated to the cell cycle intended target family, where the subfamily is proliferation.
The levels of cell surface (or secreted, indicated by the prefix "s") biomarker endpoints were measured by ELISA. Overt cytotoxicity to cells in confluent adherent cultures (all systems other than the BT system) was assessed by measuring total protein levels using sulforhodamine B (SRB) staining in parallel cultures at the time of biomarker measurements, indicated as SRB endpoints. For proliferation assays for adherent cell types, individual cell types are cultured at sub-confluence and relative cell numbers quantified by SRB staining at time points optimized for each system (48 h: 3C and CASM3C systems; 72 h: BT and HDF3CGF systems; 96 h: SAg system). SRB was performed by staining cells with 0.1% SRB after fixation with 10% TCA and reading wells at 560 nm.Viability and proliferation of PBMC (T cells) was quantified by Alamar Blue reduction for the SAg and BT systems. For PBMC viability (referred to as PBMC Cytotoxicity within the assay endpoint names), cells were plated (75,000/well in a 96-well plate) and then chemical samples added for 1 h before addition of activators, SEB and TSST-1 (20 ng/mL final concentration each). Cells were incubated for 90 h. Then, Alamar Blue (20 uL/well) (Invitrogen, Cat DAL1100) was added for 6 h, and the plates were read with a fluorescence microplate reader at 546/580 nm (excitation/emission). For PBMC proliferation, cells were plated and activated as above but incubated for only 16 h prior to addition of Alamar Blue. Plates were read after 6 h.
With `O=C(O)Cc1cc(I)c(Oc2cc(I)c(O)c(I)c2)c(I)c1`, the half-maximal activity concentration (AC50) was 21.3 µM (active). `Nc1cccc2c(N)cccc12`: the result was inactive. For the compound `CCCCCCC(=O)O`, the result was inactive. As to `CN1CCN(c2ccccc2/C=C2\SCCN(c3ccc(Cl)c(Cl)c3)C2=O)CC1`, the AC50 is 5.3 µM (active). Take `O=C(OCCOCCOC(=O)c1ccccc1)c1ccccc1`: the result was inactive. Consider `CC(O)CO` (stereo not given), for which the result was inactive. Still for that read-out and setting: in the case of `CCOC(=O)CC(O)(CC(=O)OCC)C(=O)OCC` it was “inactive”; in that of `C[C@@H]1C[C@H]2[C@@H]3CCC4=CC(=O)C=C[C@]4(C)[C@@]3(F)[C@@H](O)C[C@]2(C)[C@@]1(O)C(=O)COP(=O)(O)O`, “inactive”. As for `Cc1cc(CCN2CCN(c3nsc4ccccc34)CC2)cc2c1NC(=O)CC2(C)C`, the AC50 is 18.6 µM (active). As to `O=C(O)c1ccccc1C(c1ccc(O)cc1)c1ccc(O)cc1`, the result was inactive. In the case of `OCCC(F)(F)C(F)(F)C(F)(F)C(F)(F)C(F)(F)C(F)(F)F`, the AC50 is 46.5 µM (active) and 56.6 µM (active); the outcome was inactive. `C=C(C)C(=O)OCCC(F)(F)C(F)(F)C(F)(F)C(F)(F)C(F)(F)C(F)(F)F`: the outcome was inactive and the AC50 is 12.8 µM (active). Consider `O=c1c(-c2ccc(O)cc2)coc2cc(O)ccc12`, for which the AC50 is 20 µM (active).

As to `COCC(C)OCC(C)O` (stereo not given), the outcome was inactive. The same measure, in the same setting: in the case of `CC(C)(C)CC(C)(C)c1ccc(O)c(-n2nc3ccccc3n2)c1` it was “inactive”; in that of `CCCOC(=O)c1ccc(O)cc1`, “inactive”; in that of `c1ccc2c(c1)ccc1ccccc12`, “inactive”. `OC1CCCCC1`: the result was inactive.

Consider `c1ccc2c(c1)Cc1ccccc1-2`, for which the result was inactive. For `CC[C@H](c1ccc(O)cc1)[C@@H](CC)c1ccc(O)cc1`, the half-maximal activity concentration (AC50) is 15.9 µM (active). `CCCCCCCCCCCCN1CCCC1=O`: the AC50 was 30.6 µM (active). Consider `CCCCOCCO`, for which the result was inactive. Still for that read-out and setting: in the case of `CCCCCCCC(=O)O` it was “inactive”; in that of `CC(C)(C)c1cc(C(C)(C)C)c(O)c(C(C)(C)C)c1`, “inactive”. Consider `NC(=O)N(O)[C@@H]1C=C[C@H](Oc2cccc(Oc3ccc(F)cc3)c2)C1`, for which the AC50 is 9.97 µM (active). The same measure, in the same setting: in the case of `FC(F)(I)C(F)(F)C(F)(F)C(F)(F)C(F)(F)C(F)(F)I` it was 12.9 µM (active) [middle of 5 runs]. `CC1=C(/C=C/C(C)=C/C=C/C(C)=C/C(=O)O)C(C)(C)CCC1`: the concentration at half-maximal activity (AC50) was 32.8 µM (active). `CCc1nn(C2CCCCC2)c2cc(C3(C#N)CCC(C(=O)O)CC3)ccc12` (stereo not given): the concentration at half-maximal activity (AC50) is 6.36 µM (active). Take `OCCC(F)(F)C(F)(F)C(F)(F)C(F)(F)C(F)(F)C(F)(F)C(F)(F)C(F)(F)F`: the concentration at half-maximal activity (AC50) was 12.7 µM (active) and 17.4 µM (active) and 19.9 µM (active). As for `N#C[C@@H]1CC(F)(F)CN1C(=O)CNC1CC2CCC(C1)N2c1ncccn1` (stereo not given in full), the result was inactive. For the compound `CC(C)(C)c1cccc(C(C)(C)C)c1O`, the AC50 was 36.4 µM (active). For `CCC(=C(c1ccc(O)cc1)c1ccc(OCCN(C)C)cc1)c1ccccc1`, the AC50 was 5.85 µM (active). On to `Oc1cccc(O)c1`, for which the outcome was inactive.

For `NCC(F)(F)C(F)(F)C(F)(F)C(F)(F)C(F)(F)C(F)(F)C(F)(F)F`, the result was inactive. Regarding `CCCCC(CC)COC(=O)CCCCC(=O)OCc1ccccc1` (stereo not given), the outcome was inactive. With `O=[N+]([O-])c1ccc(O)cc1`, the result was inactive.

Take `CC(C)CCCCCCOC(=O)CCCCC(=O)OCCCCCCC(C)C`: the outcome was inactive. Take `CCCCCCCCCCCCc1ccccc1S(=O)(=O)O`: the AC50 was 32.3 µM (active).
